# Assay results from PubChem BioAssay (NCATS).
# Values joined by “and” are separate entries in the source; they are usually repeats but may differ in a detail not shown here. Identical values can stand only once. Results filed as inconclusive are left out. Where a call stands in place of a potency, no number is given. Active and inactive are the calls of the source. Unless noted, the call rests on the fitted dose curve; in most records, active means well fitted curve in the direction sought with a large enough effect; inconclusive means small, poorly fitted or top-dose-only effect, or another doubt; inactive means no such curve, though single readings can be large; an effect the other way counts as inactive or inconclusive.
# Key:
# [1] = molecular target: Alpha-galactosidase A (Homo sapiens) (UniProt P06280); assay: Counterscreen for Glucocerebrosidase Inhibitors: qHTS Assay for Human alpha-Galactosidase at pH 4.5 (AID 992)
# Chain of Alpha-galactosidase A (Homo sapiens) (P06280 whole entry, looked up): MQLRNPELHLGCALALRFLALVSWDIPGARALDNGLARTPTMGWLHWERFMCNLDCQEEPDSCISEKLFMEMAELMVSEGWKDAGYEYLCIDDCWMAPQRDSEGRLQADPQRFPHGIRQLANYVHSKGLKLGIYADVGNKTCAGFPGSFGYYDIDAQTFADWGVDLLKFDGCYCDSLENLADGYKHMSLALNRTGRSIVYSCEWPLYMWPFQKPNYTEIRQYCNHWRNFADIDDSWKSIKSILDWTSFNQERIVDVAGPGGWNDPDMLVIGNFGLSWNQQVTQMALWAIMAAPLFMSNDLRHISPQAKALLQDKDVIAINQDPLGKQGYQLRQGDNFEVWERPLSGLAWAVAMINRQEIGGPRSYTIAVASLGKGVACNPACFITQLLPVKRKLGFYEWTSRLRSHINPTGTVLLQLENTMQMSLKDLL
# Summary of the method: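 Citrate buffer pH 4.5, Tween-20 0.005%. Enzyme 2 nM, substrate 80 uM, 20 min RT. Stop pH 10. Fluorescence Ex 365/Em 440. AC50 by Hill fit.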
# [2] = molecular target: alpha-glucosidase (Oryza sativa, rice) (UniProt Q653V4); assay: Counterscreen for Glucocerebrosidase Inhibitors: qHTS Assay for Rice alpha-Glucosidase at pH 5.0 (AID 997)
# Summary of the method: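 Endpoint fluorogenic assay at pH 5.0: compounds (0.7 nM to 77 uM) titrated against 4 nM rice enzyme and 400 uM 4-MU-alpha-glucoside for 20 min at room temperature; NaOH/glycine stop, read ex 365/em 440 nm, Hill-fitted AC50.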
# [3] = Validation of Assay for Modulators of Lamin A Splicing (AID 1459; active means well fitted curve in the direction sought with a large enough effect in the signal ratio; the % refers to the signal ratio;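 further: cells exposed to compound for two days before reading; ratio rise marks activators and ratio drop marks inhibitors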)
# Summary of the method: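 S3 HeLa cells stably expressing a lamin A-EGFP splicing minigene and DsRed2 were seeded at 600 cells/well in Opti-MEM with 2% FBS, pin-dosed, and incubated 48 hrs at 37 °C, 5% CO2. Laser-scanning cytometry (488 nm) gave GFP/RFP total intensity ratio.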
# [4] = qHTS Assay for Lipid Storage Modulators (AID 1519; calls by dose curve); conditions: Drosophila S3 cells, BODIPY lipid droplet/cell ratio, laser cytometry, cells loaded with oleic acid
# Summary of the method: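 Cells seeded at 5,000 per well were treated with compounds over a concentration series and loaded with oleic acid (400 uM, as added). Lipid droplet fluorescence (488 nm excitation, 500-530 nm channel) was read by laser-scanning cytometry and normalized to 20 uM Triacsin C.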
# [5] = molecular target: DNA repair nuclease/redox regulator APEX1 (Homo sapiens) (UniProt P27695); assay: qHTS Validation Assay for Inhibitors of the Human Apurinic/apyrimidinic Endonuclease 1 (APE1) (AID 1705;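 further: TAMRA fluorescence gain over two minutes as APE1 cuts a quenched THF abasic duplex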)
# Chain of DNA repair nuclease/redox regulator APEX1 (Homo sapiens) (P27695 whole entry, looked up): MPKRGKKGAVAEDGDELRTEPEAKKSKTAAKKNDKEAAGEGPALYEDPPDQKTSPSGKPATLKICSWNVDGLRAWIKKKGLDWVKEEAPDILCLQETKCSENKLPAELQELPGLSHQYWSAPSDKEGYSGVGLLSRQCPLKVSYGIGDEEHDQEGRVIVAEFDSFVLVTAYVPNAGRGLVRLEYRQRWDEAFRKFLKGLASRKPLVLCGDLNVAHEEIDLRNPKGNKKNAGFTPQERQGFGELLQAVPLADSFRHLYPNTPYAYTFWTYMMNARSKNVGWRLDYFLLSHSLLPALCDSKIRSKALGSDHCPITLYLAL
# Summary of the method: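 Human APE1 was preincubated with compound for 15 min at room temperature, then 50 nM (final) THF-abasic double-stranded DNA substrate bearing 5'-TAMRA and 3'-BHQ-2 was added. Incision-driven fluorescence rise (ex 525/em 598 nm) was read kinetically.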
# [6] = Counterscreen for APE1 Inhibitors: Fluorescent Dye Displacement Validation Assay (AID 1707)
# Summary of the method: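 Signal: ThO fluorescence (ex 480 nm/em 540 nm) on binding 50 nM dsDNA; displacement by test compound reduces it. Conditions: 250 nM dye, 50 mM Tris-HCl pH7.5, 2 mM MgCl2, 50mM NaCl, 0.01% Tween-20.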
# [7] = molecular target: Endonuclease 4 (Escherichia coli (strain K12)) (UniProt P0A6C1); assay: Counterscreen for APE1 Inhibitors: qHTS Validation Assay for Inhibitors of Endonuclease IV (AID 1708)
# Summary of the method: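 Conditions: 2 nM enzyme, 50 nM TAMRA/BHQ-2 substrate, pH 7.5 Tris buffer with 2 mM MgCl2, RT. Compound preincubation 15 min; readout three fluorescence reads 60 s apart, third-minus-first.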
# [8] = qHTS for differential inhibitors of proliferation of Plasmodium falciparum line 7G8 (AID 1815);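 further: parasite growth measured after three days of incubation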; further: potency means the concentration at half of the fitted maximal effect
# [9] = qHTS for differential inhibitors of proliferation of Plasmodium falciparum line GB4 (AID 1816); conditions: Potency: Plasmodium falciparum GB4 proliferation inhibition;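 further: parasite growth measured after 72 h incubation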; further: potency means the concentration at half of the fitted maximal effect
# [10] = qHTS for differential inhibitors of proliferation of Plasmodium falciparum line 3D7 (AID 1876); further: potency means the concentration at half of the fitted maximal effect
# [11] = qHTS for differential inhibitors of proliferation of Plasmodium falciparum line Dd2 (AID 1882); conditions: Potency: Plasmodium falciparum Dd2 proliferation inhibition; further: nearly all actives have a fitted effect of over 65% in size; further: potency means the concentration at half of the fitted maximal effect
# Summary of the method: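 SYBR Green DNA fluorescence (ex 485, em 535 nm) after overnight lysis quantifies parasite growth; compound exposure lasted 72 h at 37 C on infected red cells at 2.5% hematocrit, 0.3% parasitemia (final). Artemisinin 0.29 uM and vehicle wells define normalization.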
# [12] = qHTS for differential inhibitors of proliferation of Plasmodium falciparum line W2 (AID 1883); conditions: Potency: Plasmodium falciparum W2 proliferation inhibition;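 further: parasites grown with compound for 72 h before lysis and staining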; further: potency means the concentration at half of the fitted maximal effect
# [13] = qHTS for differential inhibitors of proliferation of Plasmodium falciparum line HB3 (AID 1886); conditions: Potency: Plasmodium falciparum HB3 proliferation inhibition;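 further: parasites grown with compound for 72 h before SYBR Green readout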; further: potency means the concentration at half of the fitted maximal effect
# [14] = qHTS for differential inhibitors of proliferation of Plasmodium falciparum line D10 (AID 1877);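 further: parasites grown with compound for 72 h before DNA staining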; further: potency means the concentration at half of the fitted maximal effect
# [15] = qHTS Assay for Modulators of Human Peripheral Myelin Protein 22 (PMP22) Expression/Activity (AID 1967; active means well fitted curve in the direction sought with a large enough effect in the signal ratio; the % refers to the signal ratio)
# Summary of the method: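 MSC80 mouse Schwann cells stably carrying Pmp22 promoter–green click beetle luciferase plus EF-alpha–red luciferase control were dosed for 24h at 37 °C. Dual-colour luminescence was filter-overlap corrected; %Activity came from green/red ratio versus untreated cells.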
# [16] = measured here: cell count channel max response
# [17] = measured here: lipid channel max response
SMILES,outcome [1],outcome [2],outcome [3],"activity change, negative = inhibition ([4]; at 25.7 µM (top of the series))","activity change, negative = inhibition ([4]; at 57.5 µM (top of the series))","max response [4, 16]","max response [4, 17]",Potency [5],outcome [6],Potency [7],Potency [8],Potency [9],Potency [10],Potency [11],Potency [12],Potency [13],Potency [14],outcome [15]
NC(N)=NC(=O)Cc1c(Cl)cccc1Cl,inactive,inactive,inactive,-2.29% (inactive),1.08% (inactive),-10.4% and 9.91%,-13.2% and 12.7%,inactive,inactive,inactive,3.98 µM (active),3.98 µM (active),2.82 µM (active),inactive,3.16 µM (active),1.41 µM (active),,
COCCOC(=O)C1=C(C)NC(C)=C(C(=O)OC(C)C)C1c1cccc([N+](=O)[O-])c1 (stereo not drawn),,,inactive,,10.8% (inactive) and 3.42% (inactive),12.3% and 59.2%,26.9% and 56.5%,,inactive,,4.47 µM (active),10 µM (active),7.94 µM (active),,6.31 µM (active),8.91 µM (active),12.6 µM (active),
CC(C(=O)O)c1ccc(CC2CCCC2=O)cc1 (stereo not drawn),,,inactive,,-1.18% (inactive),-27.7%,-27%,inactive,inactive,,inactive,inactive,inactive,inactive,,inactive,inactive,inactive
CN/C(=C\[N+](=O)[O-])NCCSCc1ccc(CN(C)C)o1,inactive,inactive,inactive,-0.0815% (inactive),4.77% (inactive) and 9.42% (inactive),4.03% and -18.5% and 18.2%,2.82% and -19.9% and 33.3%,inactive,inactive,inactive,,,,,,,,inactive
CCCCCN(CCCCC)C(=O)C(CCC(=O)O)NC(=O)c1ccc(Cl)c(Cl)c1 (stereo not drawn),,,inactive,,2.8% (inactive),-5.79%,-4.23%,,inactive,inactive,inactive,inactive,inactive,inactive,inactive,inactive,inactive,inactive
CCN(CC)CCOCCOC(=O)C1(c2ccccc2)CCCC1,inactive,inactive,inactive,-7.98% (inactive),-1.81% (inactive) and 10.4% (inactive) and -0.577% (inactive),,,inactive,inactive,,3.16 µM (active),,,2.24 µM (active),0.794 µM (active),,,
O=C(CCNNC(=O)c1ccncc1)NCc1ccccc1,inactive,inactive,inactive,-0.0465% (inactive),1.21% (inactive),-2.07% and 1.8%,0.496% and 1.66%,inactive,inactive,,,,,inactive,,,,inactive
CN(C(=O)CCCOc1ccc2[nH]c(=O)ccc2c1)C1CCCCC1,inactive,inactive,inactive,,,,,inactive,inactive,inactive,7.08 µM (active),,,,14.1 µM (active),,,
CCN(CC)CC(=O)Nc1c(C)cccc1C,inactive,inactive,inactive,0.593% (inactive),2.9% (inactive),-1.17% and 18.4%,2.13% and 21.4%,inactive,inactive,,inactive,,inactive,inactive,14.1 µM (active),inactive,inactive,inactive
COC(=O)[C@@H](N)Cc1ccc(O)c(O)c1,inactive,inactive,inactive,,,,,inactive,inactive,inactive,,14.1 µM (active),,inactive,,,,
C#CCN(C)CCCOc1ccc(Cl)cc1Cl,,inactive,inactive,,,,,inactive,inactive,,,,inactive,inactive,11.2 µM (active),inactive,inactive,inactive
CC(=O)OC(C)C[N+](C)(C)C (stereo not drawn),,,inactive,,7.3% (inactive),18.4%,29.3%,inactive,inactive,inactive,inactive,inactive,inactive,inactive,inactive,inactive,inactive,inactive
CCCCNc1ccc(C(=O)OCCN(C)C)cc1,inactive,inactive,inactive,3.23% (inactive),14.3% (inactive),-0.19% and 24.9%,3.57% and 43.3%,,inactive,,inactive,,,inactive,inactive,inactive,,
CCn1nc(C(=O)O)c(=O)c2cc3c(cc21)OCO3,inactive,inactive,inactive,1.1% (inactive),13.5% (inactive),-2.39% and 18.6%,0.268% and 42.8%,inactive,inactive,inactive,,,,,,,,
Cc1nc2ccccn2c(=O)c1CCN1CCC(C(=O)c2ccc(F)cc2)CC1,inactive,inactive,inactive,,16.1% (inactive),7.37%,24.1%,inactive,inactive,inactive,7.94 µM (active),11.2 µM (active),10 µM (active),,7.94 µM (active),,,
N[C@@H](COP(=O)(O)O)C(=O)O,inactive,inactive,inactive,,3.29% (inactive) and -0.662% (inactive),18.8% and -18.9%,26.3% and -20.3%,inactive,inactive,,inactive,inactive,inactive,inactive,,inactive,inactive,inactive
